KCNQ2 inh: blocks the rat KCNQ2 potassium channel. actives 1.1% (n = 310,000). B-score at 10 µM. CHO-K1 KCNQ2, FluxOR thallium flux, 20 min; hits give low values;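 active = fluorescence ratio B-score at most minus 3 library SDs, with starting brightness B-score within 2 library SDs, cut at about -5.5 in these data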
Target sequence (O88943 whole entry, looked up): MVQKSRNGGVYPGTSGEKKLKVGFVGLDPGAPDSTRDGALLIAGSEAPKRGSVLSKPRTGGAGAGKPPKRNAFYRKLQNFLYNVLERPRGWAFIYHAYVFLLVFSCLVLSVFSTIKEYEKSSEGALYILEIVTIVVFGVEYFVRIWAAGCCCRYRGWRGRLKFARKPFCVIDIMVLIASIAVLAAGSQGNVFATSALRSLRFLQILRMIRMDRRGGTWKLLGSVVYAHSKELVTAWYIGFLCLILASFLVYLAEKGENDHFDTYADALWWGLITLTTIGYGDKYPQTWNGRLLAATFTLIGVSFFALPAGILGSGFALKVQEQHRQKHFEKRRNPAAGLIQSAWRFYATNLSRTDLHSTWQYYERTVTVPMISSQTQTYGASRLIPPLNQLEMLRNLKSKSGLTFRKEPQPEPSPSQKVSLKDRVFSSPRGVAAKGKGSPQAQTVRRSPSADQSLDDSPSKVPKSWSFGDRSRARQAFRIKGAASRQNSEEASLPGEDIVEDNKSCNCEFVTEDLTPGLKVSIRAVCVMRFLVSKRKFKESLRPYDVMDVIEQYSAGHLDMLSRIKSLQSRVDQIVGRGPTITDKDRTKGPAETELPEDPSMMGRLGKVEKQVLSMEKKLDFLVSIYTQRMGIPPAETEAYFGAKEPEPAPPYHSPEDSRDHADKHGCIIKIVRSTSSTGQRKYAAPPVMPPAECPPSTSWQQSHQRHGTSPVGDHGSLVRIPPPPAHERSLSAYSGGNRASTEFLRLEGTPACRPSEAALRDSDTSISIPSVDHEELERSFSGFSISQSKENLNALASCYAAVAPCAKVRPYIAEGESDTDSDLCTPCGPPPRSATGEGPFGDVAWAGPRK
KCNQ2 enhance: potentiators of rat KCNQ2 potassium channel; O88943; CHO-K1 KCNQ2, FluxOR thallium flux fluorescence; hits give high values; B-score at 10 µM; actives 0.54% (n = 310,000); AID 2239;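 active = fluorescence ratio B-score at least 3 SD of library B-scores, with initial fluorescence B-score within 3 of them, cut at about 5.3 in these data; same plate scores as AID 2156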;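 note: B-score of peak minus minimum over baseline fluorescence ratio after K+ and Tl+ stimulus; positive B-score means potentiation of KCNQ2 with more thallium influx and brighter signal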
An asterisk follows results filed as active; i = inactive; . = no result given. An excerpt weighted towards active compounds, which were near 1.6% of everything screened.

SMILES	KCNQ2 inh	KCNQ2 enhance
COCCn1c(SCc2nnc(-c3ccccc3)o2)nc2sc3c(c2c1=O)CCC3	-6.6*	-6.6
COc1cccc(C(=O)NCC(=O)OCC(=O)Nc2cc(OC)c([N+](=O)[O-])cc2C)c1	i	0.01
O=C(NNC1=C(C(=O)C(F)(F)F)CCC1)c1ccccc1O	i	11*
C=CC[C@@H]1C=C(C)C[C@H](C)C[C@H](OC)[C@H]2O[C@@](O)(C(=O)C(=O)N3CCCC[C@H]3C(=O)O[C@H](/C(C)=C/[C@@H]3CC[C@@H](O)[C@H](OC)C3)[C@H](C)[C@@H](O)CC1=O)[C@H](C)C[C@@H]2OC	i	.
Cc1nc(C(=O)Nc2cccc(Cl)c2Cl)nn1-c1cc(OC(C)C)c(Cl)cc1Cl	-6.3*	-6.3
CC1CCN(c2nc3ccccc3nc2C(C#N)C(=O)OC2CCCCC2)CC1 (stereo not given)	i	.
Cc1ccc(S(=O)(=O)N2CCN(CC(=O)NC3CCCc4ccccc43)CC2)cc1C (stereo not given)	-7*	-7
O=C(c1cc([N+](=O)[O-])ccc1Cl)N1CCN(c2ccc(F)cc2)CC1	i	0.24
Cc1cccc(N(C(=O)Cc2cccs2)C(C(=O)NC2CCCC2)c2ccncc2)c1 (stereo not given)	i	.
O=C1CC2(CCCC2)CC(=O)N1c1ccccc1	i	.
CC1=NN(C(=O)c2ccccc2)C(O)(c2ccc(Br)cc2)C1 (stereo not given)	i	1.1
COc1ccc(OC2CCN(S(=O)(=O)c3ccccc3)CC2)cc1	i	.
NC(=O)c1sc2nnc(-c3ccccc3)c(-c3ccccc3)c2c1N	i	.
CCC(C)n1cnc2c(c1=O)c1nc3ccccc3nc1n2Cc1ccc2c(c1)OCO2 (stereo not given)	i	0.06
CC(C)(C)NC(=O)C(=O)NNC(=O)c1cccc(Br)c1	i	6.7*
O=C1CSC(c2cccnc2)N1C1CCCCC1 (stereo not given)	i	0.39
O=C(NCCc1cn2ccsc2n1)C1CCCCC1	i	0.14
CC(=O)c1ccc(Nc2cc(C)nc3c(C)cccc23)cc1	i	.
CC(NC(=O)/C=C/c1ccccc1[N+](=O)[O-])C1CC2CCC1C2 (stereo not given)	-6.2*	-6.2
CCOc1ccccc1NC(=O)c1nc(S(=O)(=O)Cc2ccccc2)ncc1Cl	i	1.9
Cc1ccccc1Nc1nc(N)nc(COC(=O)CCS(=O)(=O)c2ccccc2)n1	i	1.7
COc1ccc(CCNC(=S)Nc2ccc(S(=O)(=O)Nc3ncccn3)cc2)cc1OC	i	.
O=C(NC(=S)NCc1ccccc1)c1ccccc1[N+](=O)[O-]	i	1.1
Cc1ccc(N2C(=O)[C@@H]3[C@H](C2=O)C2c4ccccc4C=CN2[C@@H]3C(=O)c2ccco2)c(C)c1 (stereo not given in full)	-6.4*	-6.4
Cc1c(CCOC(=O)C23CC4(C)CC(C)(CC(C)(C4)C2)C3)sc[n+]1CC(=O)c1ccccc1	i	.
SMILES	KCNQ2 inh	KCNQ2 enhance
CCCCN(C)CCn1c(=S)[nH]c2cc(OCC)c(OCC)cc2c1=O	i	5.4*
O=C(CSc1nc(N2CCCCC2)nc(N2CCCCC2)n1)N1CCc2ccccc21	i	14*
CC(C)(C)c1ccc(OCCC(=O)Nc2cccc(S(=O)(=O)N3CCCCC3)c2)cc1	i	.
O=C(NN1C(=O)/C(=C/c2ccc(O)cc2)SC1=S)c1ccccc1O	-6*	-6
C/C(=N\NC(=S)NCCc1ccccc1)c1ccc(O)cc1O	i	0.01
O=C(N/N=C/c1ccc(-c2ccc(Cl)c(C(=O)O)c2)o1)c1cc2c(ccc3ccccc32)o1	i	5.4*
CC1CCCN(C(=O)c2ccc([N+](=O)[O-])o2)C1 (stereo not given)	i	.
COc1cccc(NC(=O)C2CCC(CNS(=O)(=O)c3cccc4cccnc34)CC2)c1 (stereo not given)	i	.
Cc1cc(C)n2c(=O)c3ccc(Cl)cc3nc2c1C#N	i	.
Cc1cc(-c2ccc(C(C)C)c(S(=O)(=O)Nc3cc(C)on3)c2)on1	i	0.04
CC1C=CCC2C(=O)N(c3cccc(C(=O)Nc4ccc(Br)cc4)c3)C(=O)C12 (stereo not given)	i	.
O=C(Nc1ccc2[nH]c(=S)sc2c1)Nc1ccccc1F	i	40*
CCOc1ccc(Cc2c(Cl)nc(N)nc2Cl)cc1	i	.
N#Cc1nc(COc2ccc(F)cc2)oc1N1CCCC1	i	.
COc1ccc(/C=C/c2nc(-c3ccccc3O)n[nH]2)cc1OC	i	10*
Cc1ccc(Cn2c(N3CCN(C)CC3)nc3c2c(=O)[nH]c(=O)n3C)cc1	i	.
Cn1c(=O)c(C(=O)c2ccccc2)nc2ccccc21	i	0.02
CN1CCN(S(=O)(=O)c2cccc(C(=O)Nc3cc(Cl)ccc3N3CCOCC3)c2)CC1	-7.5*	-7.5
O=C1CN(c2nc3nonc3nc2N2CCCCC2)CCN1	i	0.05
O=C(NC(Nc1nc2ccc([N+](=O)[O-])cc2s1)(C(F)(F)F)C(F)(F)F)c1cccnc1	i	1.3
Cc1noc(C)c1COc1ccccc1C(=O)NC1CCC(C)CC1 (stereo not given)	i	0.1
CCN(CC(=O)Nc1ccc(NC(C)=O)cc1)C(=O)/C=C/c1ccc2c(c1)OCO2	i	.
CCN(C(=O)c1ccco1)c1nnc(-c2cccnc2)s1	i	1.6
Cc1ccc(S(=O)(=O)N2CCN(c3nc4ccccc4nc3-n3nc(C)cc3C)CC2)cc1	-6*	-6
CCCCOC(=O)c1ccc(NC(=S)NC(=O)c2c(Br)c(C)nn2C)cc1	i	9.6*
SMILES	KCNQ2 inh	KCNQ2 enhance
CCCCn1c(=O)[nH]c(=O)c2c1nc(-c1ccccc1OC(F)F)n2C	i	.
COc1ccc(N(CC(=O)N/N=C/c2ccccc2F)S(=O)(=O)c2ccccc2)cc1	i	.
CC(OC(=O)c1ccccc1NS(=O)(=O)c1cccc(C(F)(F)F)c1)C(=O)N(C)Cc1ccccc1 (stereo not given)	-6.5*	-6.5
NS(=O)(=O)c1ccc(CCNC(=O)c2ccc[nH]c2=S)cc1	i	0.06
CCOC(=O)c1ccc(NC(=O)CCc2ccc(CC)o2)cc1	i	.
CCC1(c2ccccc2)NC(=S)N(c2ccc(C)cc2)N1 (stereo not given)	i	13*
Cc1cccc(N2CCN(C(=O)C(C)n3nc(C)n4c(cc5occc54)c3=O)CC2)c1C (stereo not given)	-6.1*	-6.1
CC(=O)Nc1ccc(NC(=O)C(C)c2cccc(C(=O)c3ccccc3)c2)cc1 (stereo not given)	i	0.37
CCCCN(C(=O)c1cc2c(s1)CCC2)c1c(N)n(CCCC)c(=O)[nH]c1=O	i	.
Cc1ccc(S(=O)(=O)N(C)c2ccccc2C(=O)Nc2c(F)cccc2F)cc1	-5.9*	-5.9
COC(=O)c1cc(NC(=O)c2cccc(C(F)(F)F)c2)c(=O)oc1C/C=N/OCc1cccc(Cl)c1Cl	-7.7*	-7.7
COc1ccc(Oc2ccc(C(F)(F)F)cc2NC(=O)c2ccc(C)cc2)cc1	-5.6*	-5.6
CCN(CC)CCCN(C(=O)Cn1nnc(-c2ccc(OC)c(OC)c2)n1)C(C(=O)NC(C)(C)C)c1ccc(F)cc1 (stereo not given)	i	.
COc1ccc2nc(N=Nc3c(O)ccc4ccccc34)sc2c1	i	8.2*
NS(=O)(=O)c1ccc(CCNC(c2ccccc2)c2ccccc2)cc1	i	0.51
CCOC(=O)c1ccc(NC(=O)c2ccc[n+]([O-])c2)cc1	i	0.05
O=c1ccc(-c2ccc(S(=O)(=O)Nc3cccc(Br)c3)o2)n[nH]1	i	.
COc1ccc(C)cc1Nc1n[n+](-c2ccccc2)c(-c2c(Cl)cccc2Cl)s1	-6.5*	-6.5
CCOC(=O)c1sc(NN=C(C(=O)OC)C(=O)OC)c(C(=O)OCC)c1C	i	5.7*
CC(NC(=O)c1ccccc1Br)c1ccc2c(c1)CCCC2 (stereo not given)	i	.
COc1ccc(S(=O)(=O)N2CCCC(C(=O)N3CCOCC3)C2)cc1Cl (stereo not given)	-5.6*	-5.6
NS(=O)(=O)c1ccc(CNC(=O)NC23CC4CC(CC(C4)C2)C3)cc1	i	0.67
